Screens (PubChem BioAssay)
PrP 5UTR inh – inhibition of PrP 5' UTR reporter expression; inhibition, % (concentration not given with the values); AID 488862, 2010; hit rate 0.35% among 340,000; cell-based PrP 5' UTR mRNA reporter, plate reader; in the data active means inhibition above about 52%
PriA SSB inh – inhibitors of Klebsiella pneumoniae PriA binding to SSB C-terminal tail, primary screen, biochemical, AlphaScreen. AlphaScreen SSBct-PriA binding, biotinylated peptide. inhibition, % at 33 µM. hit rate 0.6% among 430,000; in the data active means inhibition mostly above about 37%, no sharp cut-off; inactive means mostly below about 20%
Vc quorum ag – inducers of Vibrio cholerae quorum light production without autoinducers, primary screen, BH1578 luxS cqsA deficient, single point; hit rate 0.16% among 350,000; activation, % at 18.7 µM; V. cholerae BH1578 lux reporter, luminescence, 6 h; in the data active means activation mostly above about 9.7%, no sharp cut-off; inconclusive means no clear call, values can overlap the other calls; inactive means mostly below about 3.7%
FadD28 FP inh – inhibitors of FadD28 bisubstrate probe binding, primary screen, biochemical, fluorescence polarization, single point | AID 588549, 2011 | Mycobacterium tuberculosis FadD28 fatty-acid-AMP ligase | inhibition, % at 12.5 µM | hit rate 0.22% among 360,000; in the data active means inhibition above about 8.5%, passing the limit was not always enough; inconclusive means no clear call, values can overlap the other calls
PrPC TRFRET – inhibitors of human cell surface prion protein PrPC, primary screen, cell-based, TR-FRET | TR-FRET read-out | Major prion protein (Homo sapiens), P04156 | hit rate 0.43% among 370,000 | inhibition, % at 13.8 µM; in the data active means inhibition above about 24%
PrP 5UTR single – prion 5' UTR mRNA inhibition, cherry-pick retest; shares compounds with PrP 5UTR inh; cell-based prion protein 5' UTR reporter, plate reader; inhibition, % at 2.5 µM; hit rate 48% among 1,100; AID 504592, 2011; in the data active means inhibition above about 54%; inconclusive means no clear call, values can overlap the other calls
Large screens that a line does not name were inactive (follow-up assays come after a bar, where shown); ! = a repeat was not active. Only some compounds are listed: those with a hit (about 1.4% of all), similar ones and a draw of the others.

COC(=O)Cc1[nH]n(-c2nc3ccccc3s2)c(=O)c1C(C)=Nc1ccc(Cl)cc1	PrP 5UTR inh 91 | PrP 5UTR single 87
CC(c1ccccc1)c1nnc(NC(=O)c2ccc3c(c2)OCO3)s1 (stereo unspecified)	none
CC(=O)c1c(C)[nH]c(C(=O)Nc2nc(C)cs2)c1C	PrP 5UTR inh 65 | PrP 5UTR single inactive
COc1ccc(Cc2cnc(N)s2)cc1	PrP 5UTR inh 77 | PrP 5UTR single inactive
CC(C)c1nnc(NC(=O)c2ccc3c(c2)OCO3)s1	PrP 5UTR inh 54 | PrP 5UTR single inconclusive
COc1ccc(N(C)S(=O)(=O)c2cccc(C(=O)N3CCN(Cc4ccc5c(c4)OCO5)CC3)c2)cc1	none
C=CCCC1(CC(C)C)C(=O)NC(=S)NC1=O	PrP 5UTR inh 91 | PrP 5UTR single inactive
CN(C(=O)OC(C)(C)C)c1ccc(-c2nc3ccccc3s2)cc1	PrP 5UTR inh 90 | PrP 5UTR single 88
CN(C)CCNCCCNc1c2ccccc2nc2cccc([N+](=O)[O-])c12	PrP 5UTR inh 95 | PrP 5UTR single 98
CC(=NNC(=S)N(Cc1ccccn1)Cc1ccccn1)c1cnccn1	PrP 5UTR inh 80, PriA SSB inh 94 | PrP 5UTR single 58
O=C(c1ccncc1)N1CCC(CNS(=O)(=O)c2ccc3c(c2)CCCC3)CC1	none (no result: PrP 5UTR inh, Vc quorum ag, FadD28 FP inh, PrPC TRFRET)
O=C(c1cccs1)N(CCn1cccn1)c1nc2c(Cl)cccc2s1	none (no result: PrP 5UTR inh, Vc quorum ag, FadD28 FP inh, PrPC TRFRET)
O=C(NCCCn1nc(-c2ccco2)ccc1=O)c1ccc(-c2ccccc2)cc1	none (no result: PrP 5UTR inh, Vc quorum ag, FadD28 FP inh, PrPC TRFRET)
CCCCn1c(NS(=O)(=O)c2ccc(Cl)cc2)c(S(=O)(=O)c2ccccc2)c2nc3ccccc3nc21	none (no result: PrP 5UTR inh, Vc quorum ag, FadD28 FP inh, PrPC TRFRET)
CCCN1C=CC(=C2C(=O)c3ccccc3C2=O)C=C1	PrP 5UTR inh 93 | PrP 5UTR single 96
N#Cc1cccc(C(=O)NC2CC(O)C(CO)C2)c1 (stereo unspecified)	none (no result: PrP 5UTR inh, Vc quorum ag, FadD28 FP inh, PrPC TRFRET)
Brc1ccc(N=Nc2ccc3ccccc3n2)cc1	PrP 5UTR inh 82 | PrP 5UTR single 80
CCCc1ccc(-c2ccc(-c3noc(-c4ccncc4)n3)cc2)nc1	none
Cc1ccc(S(=O)(=O)Nc2c(S(=O)(=O)c3ccc(C)cc3)c3nc4ccccc4nc3n2CCc2ccccc2)cc1	none (no result: PrP 5UTR inh, Vc quorum ag, FadD28 FP inh, PrPC TRFRET)
c1ccc(CCNc2nc(-c3ccccn3)nc3ccccc23)cc1	none
CCN1C=CC(=C2C(=O)c3ccccc3C2=O)C=C1	PrP 5UTR inh 88 | PrP 5UTR single 91
Clc1ccc(-n2ncc3c(NCc4cccs4)ncnc32)cc1	none
COc1ccc(Cc2nc(-c3ccc(Cl)cc3)no2)cc1	none
CC(=NNC(=S)N1CC2CCC(CC2)C1)c1cnccn1	none
COc1ccc(C(C)=O)cc1CSc1nnc(-c2ccncc2)n1C	none
Cc1ccc(C)c(S(=O)(=O)NCc2ccc(C(=O)Nc3ccc4c(c3)OCCO4)cc2)c1	none (no result: PrP 5UTR inh, Vc quorum ag, FadD28 FP inh, PrPC TRFRET)
CO[C@@H](CNC(=O)CN1C(=O)CCC1=O)c1ccco1	none (no result: PrP 5UTR inh, Vc quorum ag, FadD28 FP inh, PrPC TRFRET)
Cc1ccc(Cn2nnc(C(=O)Nc3cc(C)ccc3C)c2N)cc1	none
CCCc1ccc(-c2ccc(F)c(N)c2)nc1	PrP 5UTR inh 59 | PrP 5UTR single inconclusive
CCN1CCc2nc(NC(=O)C3CCN(S(=O)(=O)c4ccc(Cl)s4)CC3)sc2C1	none (no result: PrP 5UTR inh, Vc quorum ag, FadD28 FP inh, PrPC TRFRET)
COc1ccc(/C=N/Nc2nnc(C)n2N)cc1OC	PrP 5UTR inh 76 (no result: PriA SSB inh) | PrP 5UTR single inactive
COc1ccc(Nc2nnc(Cc3ccc(C(C)C)cc3)c(=O)[nH]2)cc1OC	none (no result: PrP 5UTR inh, Vc quorum ag, FadD28 FP inh, PrPC TRFRET)
Cc1cc(C)nc(SCc2ccc(C(=O)NN=Cc3ccc(C(=O)O)cc3)cc2)n1	none (no result: PrP 5UTR inh, Vc quorum ag, FadD28 FP inh, PrPC TRFRET)
O=C(NCCCNCc1ccccc1)c1ccccn1	PrP 5UTR inh 62! | PrP 5UTR single inactive
CCS(=O)(=O)c1nc2ccccc2n1CC(=O)N1CCCCC1	none
CCCCCCN1C=CC(=C2C(=O)c3ccccc3C2=O)C=C1	PrP 5UTR inh 72 | PrP 5UTR single 72
Cc1cnc(NC(=O)c2ccc3c(c2)OCCO3)s1	PrP 5UTR inh 81 | PrP 5UTR single 73
COc1ccc(Cc2nnc(C3CCN(C(=O)c4cccs4)CC3)s2)cc1	none (no result: PrP 5UTR inh, Vc quorum ag, FadD28 FP inh, PrPC TRFRET)
CN(C)CCNc1ccc2ncn3c4ccc(O)cc4c(=O)c1c23	PrP 5UTR inh 93 | PrP 5UTR single 60
O=S(=O)(c1cccc2nonc12)N1CCN(c2ccccc2F)CC1	none
CC(C)c1ccc(-c2nc3ccccc3s2)cc1	PrP 5UTR inh 85 | PrP 5UTR single 85
CN1CCN(CC(=O)Nc2cccc(S(=O)(=O)N(C)c3ccccc3)c2)CC1	PrP 5UTR inh 91 (no result: FadD28 FP inh) | PrP 5UTR single inactive
